# IDE cell activ: activators of human insulin-degrading enzyme in cells; hit rate 0.073% among 340,000; P14735; HEK cells, FAbeta-B cleavage, fluorescence polarization; 0% vehicle, 100% cell-free pure enzyme wells; activation, % at 5.96 µM;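 active means activation above the mean of all tested compounds plus 3 SD, set per screening campaign, cut at about 17% in these data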
# ANO1 activ: activators or potentiators of mouse TMEM16A chloride channel; B-score at 10 µM; HEK293 TMEM16A/YFP-H148Q/I152L, iodide quench fluorescence; hits give low values; hit rate 0.3% among 340,000;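 active means fluorescence-ratio B-score plate-corrected deviation score at least 3 library SD below zero, with starting fluorescence score within 5 deviations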;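 further: channel opened by trigger with iodide after compound preincubation; score built on the fluorescence ratio of max minus min over baseline; more negative score means more quench and so TMEM16A activation or potentiation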
# IDE cell inh: inhibits human insulin-degrading enzyme in HEK cells | inhibition, % at 5.59 µM | FAbetaB cleavage, fluorescence polarization | hit rate 0.41% among 320,000;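 active means percent inhibition above the average of all tested compounds plus 3 SD, set per screening campaign, cut at about 16% in these data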;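 further: IDE supplied by intact live HEK cells; FP after avidin binding of uncleaved biotin substrate so inhibition keeps polarization high; 0% = DMSO wells and 100% = 60 µM reference IDE inhibitor Ii1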
# TMEM16A inh: inhibitors of mouse TMEM16A calcium-activated chloride channel; Q8BHY3; HEK293 TMEM16A/YFP iodide influx fluorescence, ionomycin; normalized B-score (activity score, 25-100; higher = stronger inhibition) at 10 µM; hit rate 1.2% among 310,000; AID 588511;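 active means ratio plate-corrected score three or more library SD toward inhibition, starting fluorescence score within five deviations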;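 further: score derived from kinetic fluorescence span divided by baseline fluorescence per well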
# CHT PAM: allosteric activators of human choline transporter CHT; Q9GZV3; CHT-expressing cells, membrane potential dye, choline EC20; hits give high values; LV-AA mutant CHT in HEK293 cells; B-score at 10 µM; hit rate 0.49% among 310,000;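 active means initial fluorescence not abnormally high and integrated response B-score, plate-corrected, over 3 SD above library mean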
# Target sequence (Q9GZV3 whole entry, looked up): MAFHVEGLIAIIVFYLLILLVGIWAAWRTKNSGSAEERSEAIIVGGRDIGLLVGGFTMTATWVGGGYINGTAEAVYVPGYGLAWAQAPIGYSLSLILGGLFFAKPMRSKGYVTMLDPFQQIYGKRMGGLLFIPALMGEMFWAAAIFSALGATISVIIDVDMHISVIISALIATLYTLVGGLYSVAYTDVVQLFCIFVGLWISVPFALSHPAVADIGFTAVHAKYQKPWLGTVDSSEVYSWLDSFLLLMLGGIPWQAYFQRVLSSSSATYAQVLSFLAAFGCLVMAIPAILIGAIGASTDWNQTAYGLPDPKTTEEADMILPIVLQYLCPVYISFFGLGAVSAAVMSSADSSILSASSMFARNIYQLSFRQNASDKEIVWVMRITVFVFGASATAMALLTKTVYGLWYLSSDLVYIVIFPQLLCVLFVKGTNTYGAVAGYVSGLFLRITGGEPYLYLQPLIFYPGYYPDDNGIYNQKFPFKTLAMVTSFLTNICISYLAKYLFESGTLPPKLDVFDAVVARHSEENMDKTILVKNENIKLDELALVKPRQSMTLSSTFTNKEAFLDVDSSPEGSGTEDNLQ
# CHT inh: inhibitors of human choline transporter CHT; B-score at 10 µM; hit rate 0.86% among 310,000; AID 488975; CHT-expressing cells, membrane potential dye, choline response; hits give low values; Q9GZV3;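 active means B-score over 3 SD under the library average, and starting fluorescence ratio not unusually high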;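 further: choline stimulus applied at its EC90 after an EC20 pre-addition; B-score computed on integrated fluorescence ratio after choline addition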
# CHT inh conf: human CHT inhibition, confirmatory screen; shares compounds with CHT inh; CHT-expressing cells, choline membrane potential dye; LV-to-AA substituted CHT, HEK293 cells; CHT activity remaining % of control (hits give low values), % at 10 µM; hit rate 70% among 2,400;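 active means choline transporter activity left, mean of duplicates at 10 µM, below buffer-only control mean minus 3 SD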;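 further: depolarization triggered by choline at its EC90 following an EC20 pre-addition; 0% = hemicholinium-3 full block and 100% = buffer-only control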
# HEK293 MPD ctr: activity in parental HEK293 cells lacking CHT; shares compounds with CHT inh; membrane potential dye, choline response; active = decrease or increase beyond buffer ±3SD; membrane potential ratio readout (active if shifted either direction beyond buffer ±3SD; no single direction) at 10 µM; hit rate 4% among 2,400; AID 493222;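 further: parental cells lack the transporter so any hit is non-specific; ratio is peak minus trough fluorescence over baseline after EC90 choline challenge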
# Numbers without * were called inactive; i = inactive; x = no result given. Only some compounds are listed: those with a hit (about 2.7% of all), similar ones and a draw of the others.
SMILES,IDE cell activ,ANO1 activ,IDE cell inh,TMEM16A inh,CHT PAM,CHT inh,CHT inh conf,HEK293 MPD ctr
COc1ccc(C(C)=O)cc1CC(=O)Nc1ccccc1-c1ccccc1,5,i,-3,i,i,i,x,x
CCn1c(SCC(=O)NCC(=O)Nc2ccc(F)cc2)nnc1-c1cccs1,2,i,0,i,i,-6*,i,i
N#Cc1ccc(C2=NC(C(F)(F)F)(C(F)(F)F)c3c(n(Cc4ccco4)c(=O)[nH]c3=O)N2)cc1,6,i,-6,100*,i,-11*,57%*,i
CC(Oc1ccc2ccc(=O)oc2c1)C(=O)NCCCn1ccnc1 (configuration not stated),3,i,2,i,i,i,x,x
c1ccc(CN2CCC(Nc3nc(-c4ccccc4)nc4ccccc34)CC2)cc1,4,i,-3,i,i,-6.3*,i,i
COc1cccc(NC(=O)/C=C/c2ccc(S(=O)(=O)N3CCOCC3)cc2)c1,-4,i,-4,x,x,x,x,x
CCCn1c2ccccc2c2cnn(CC(=O)OC)c(=O)c21,7,i,1,i,i,-5.8*,24%*,i
CCCN1CCN(CCCNC(=S)Nc2ccc3nc(N4CCN(CC)CC4)cc(C)c3c2)CC1,-2,i,4,i,i,-6.7*,13%*,i
CC(=O)c1cccc(NC(=O)COc2cc(C)on2)c1,3,i,0,x,x,x,x,x
COc1ccc(CCNC(=O)COc2ccc3c(C)cc(=O)oc3c2)cc1OC,1,i,-2,i,i,i,x,x
Cc1ccc(-c2c(C(=O)N/N=C/c3ccc4c(c3)OCO4)nnn2-c2nonc2N)cc1,-6,i,3,i,i,i,x,x
COc1ccc(Cc2nc(-c3ccc(-n4cccc4)cc3)no2)cc1,5,i,4,i,i,i,x,x
Cc1cc(C)cc(NC(=O)c2ccc(N3C(=O)C4CCCCC4C3=O)cc2)c1 (configuration not stated),-5,i,2,i,i,-5.5*,65%*,i
O=C1OCCC1Sc1nnc(-c2ccccc2Cl)n1Cc1ccccc1 (configuration not stated),0,i,11,i,i,-6.9*,i,i
O=C(CCCN1C(=O)/C(=C/c2ccccc2)SC1=S)N1CCOCC1,1,i,3,i,i,-5.6*,i,i
O=C(Cn1cnc2cc([N+](=O)[O-])ccc2c1=O)Nc1cccc(S(=O)(=O)N2CCCCC2)c1,6,i,x,x,x,x,x,x
Cc1cc(C)nc(NS(=O)(=O)c2ccc(NC(=O)C3COc4ccccc4O3)cc2)n1 (configuration not stated),x,i,4,i,i,-6.4*,41%*,i
COc1ccc(-n2c(=O)cc(N3CCN(c4ccccc4OC)CC3)[nH]c2=O)cc1,-3,i,2,i,i,i,x,x
O=C(Cn1cc([N+](=O)[O-])ccc1=O)NC1CCCCC1,0,i,-2,x,x,x,x,x
CCCn1c(SCC(=O)c2cc(C)n(-c3ccc4c(c3)OCO4)c2C)n[nH]c1=O,-5,i,1,i,i,-5.5*,i,i
COc1ccccc1/C=C/C=N/NC(=O)c1cc(-c2ccc(C)o2)[nH]n1,-3,i,-2,i,i,-17*,i,i
CC(c1ccccc1)C1C(C#N)=C(N)SC(N)=C1C#N (configuration not stated),-6,i,7,i,i,i,x,x
